In all, about 330,000 compounds went through this assay and about 1,900 (0.58%) were called active. Not shown: some 4% with an inconclusive outcome. Not all results are given here. Results with a measured potency or affinity are listed apart. Unmarked numbers belong to inactive results. Rule as the data show it: inconclusive = inhibition above about 70% without an active follow-up result; inactive = below that.

A short description of the experiment: M. tuberculosis growth inhibition, HTS (AID 449762).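 Also: bacterial growth assessed after seven days of incubation.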 The following applies: M. tuberculosis H37Rv growth inhibition, 7H9 media; at 25 µM; stronger effect = higher value.
`COc1ccc(N(CC(=O)NC2CCCCCC2)S(=O)(=O)c2ccccc2)cc1Cl`: the inhibition is 11.1%.
Turning to `O=[N+]([O-])c1cc(-c2ccc(/C=N/n3cnnc3)o2)ccc1Cl`, the inhibition is 16.1%.
Turning to `O=[N+]([O-])c1ccc(Cl)c(-c2ccc(/C=N/n3cnnc3)o2)c1`, the inhibition is -1.71%.
Under `C/C=C1\COC(C(=O)NCCCN2CCCC2=O)(C(F)(F)F)C=C1C=C(C)C` (stereo not given) stands 2.64%.
Consider `NC(=O)CSC1=Nc2ccccc2C2=NC(c3ccccc3)C(=O)N12` (stereo not given), for which the inhibition was 4.02%.
In the case of `CN(C(=O)CSC1=Nc2ccccc2C2=NC(c3ccccc3)C(=O)N12)C1CCCCC1` (stereo not given), the inhibition is -5.75%.
For `CCOC(=O)Cn1nnc(-c2ccccc2)n1`, the inhibition was -9.53%.
Take `CCOC(=O)Cn1c(-c2ccccc2)cc(SC)c(C#N)c1=O`: the inhibition was 13.1%.
As to `NC(=O)Cn1nc(-c2ccccc2)nc1-c1ccccc1`, the inhibition is -2.98%.
On to `CCn1c(-c2ccccc2)ccc(C#N)c1=O`, for which the inhibition was -2.43%.
Under `COc1cc2cnc(-c3ccccc3)cc2cc1OC` stands 61.6%; under `CN(C)/C=N/NC(=O)c1ccc(Cl)cc1`, -3.16%.
`O=C(CCCCCn1nnc2ccccc2c1=O)Nc1ccccc1F`: the inhibition was -1.21%.
As to `COc1ccc(CNC(=O)CN(Cc2ccc(Cl)cc2)S(=O)(=O)c2ccccc2)cc1`, the inhibition was -11.8%.
For `CC(=O)Nc1cc(-c2nn(C)c(=O)c3ccccc23)ccc1N1CCCCC1`, the inhibition is 5.24%.
`CCC(=O)Nc1cc(-c2nn(C)c(=O)c3ccccc23)ccc1N1CCCCC1`: the inhibition is -0.54%.
As to `CC(=Nc1ccc2c(c1)CCC2)c1c(O)n(-c2ccccc2)c(=O)[nH]c1=O`, the inhibition is 0.86%.
`Cc1cccc(CS(=O)(=O)Cc2ccc(C(=O)NCCCN3CCOCC3)o2)c1`: the inhibition is -7.1%.
The figure for `Cc1ccc(NC(=O)COC(=O)C(NS(=O)(=O)c2ccc(Cl)cc2)C(C)O)cc1` (stereo not given) is -2.52%; for `COc1cc(Cl)c(C)cc1NC(=O)COC(=O)C(NS(=O)(=O)c1ccc(Cl)cc1)C(C)O` (stereo not given) it is -9.26%; for `OCC(CBr)(CBr)CBr` it is -6.91%.
Consider `CCC1=NC(c2ccc(OC)cc2)N(O)C1(C)C` (stereo not given), for which the inhibition is -1.62%.
Under `CC(O)(CS(=O)(=O)Cc1ccccc1)C(=O)Nc1cccc(C(F)(F)F)c1` (stereo not given) stands 8.28%; under `Cc1[nH]c2ccccc2c1/C=N/Nc1nc(Nc2ccc(F)cc2)nc(N2CCOCC2)n1`, 62.1%; under `C(=N\Nc1nc(Nc2ccccc2)nc(N2CCOCC2)n1)/c1c[nH]c2ccccc12`, 41.1%.
Consider `O=c1[nH]c(C2CCN(S(=O)(=O)c3ccc4c(c3)OCCO4)CC2)nc2c1nnn2Cc1ccc(F)cc1`, for which the inhibition was 37.9%.
As for `Cc1ccc(C)c(S(=O)(=O)N2CCC(c3nc4c(nnn4Cc4ccc(F)cc4)c(=O)[nH]3)CC2)c1`, the inhibition was 7.99%.
Consider `Cn1c(CC(=O)Nc2ccc(F)cc2)c(Sc2ccccc2)c2ccccc21`, for which the inhibition is 3.85%.
Under `NC(=O)C1CCCN(C(=S)NCc2ccc3c(c2)OCO3)C1` (stereo not given) stands -1.44%; under `CCOc1cc(/C=C/C(=O)OCC(=O)NCC2CCCO2)cc(Cl)c1OC` (stereo not given), 1.07%; under `O=C(C1CC1)N1N=C(c2ccc(Cl)cc2)CC1(O)C(F)(F)F` (stereo not given), 49%.
Turning to `O=C(c1ccc(Cl)cc1)N1CCCC(c2ccccc2)=N1`, the inhibition was 2.03%.
As for `CCN(CCO)C(=S)Nc1cc(S(=O)(=O)N(C)C)ccc1C`, the inhibition was -0.4%.
On to `CCOC(=O)c1c(C)[nH]c(C(=O)N2CCN(c3ccc(OC)cc3)CC2)c1C`, for which the inhibition was 53.5%.
As to `CCOC(=O)c1[nH]c(C)c(C(=O)N2CCN(c3ccc(OC)cc3)CC2)c1C`, the inhibition is -0.98%.
On to `C[C@H](CO)N1C[C@H](C)[C@H](CN(C)Cc2ccncc2)Oc2ccc(NC(=O)Nc3ccc(C(F)(F)F)cc3)cc2CC1=O`, for which the inhibition was 62.2%.
The figure for `CN(C)CCCNC(=O)c1ccc(-c2ccccc2)cc1` is -5.39%; for `C=CCNC(=O)c1ccc(-c2nc(-c3ccccc3)cs2)cc1` it is 1.66%; for `O=C(NN=C1CCCC1)c1cccc(O)c1` it is -8.1%.
As to `CCCNC(=O)CSc1n[nH]c(=O)n1CCc1ccccc1`, the inhibition is 7.69%.
Take `CCOC(=O)c1c(NC(=O)CCN2C(=O)c3cccc([N+](=O)[O-])c3C2=O)sc(C(=O)OC(C)C)c1C`: the inhibition was 3.56%.
Turning to `CCOc1ccc(Nc2nc(-c3cccnc3)cs2)cc1`, the inhibition is 4.09%.
As to `CCOc1ccc(NC(=O)CC2CC(C)(C)OC2=O)cc1` (stereo not given), the inhibition is -2.88%.
For `CC(=O)Nc1ccc(NC(=O)C(C)OC(=O)c2cc(S(=O)(=O)N(C)C)ccc2N2CCCC2)cc1` (stereo not given), the inhibition was 1.92%.
`Cc1ccc(C2=NC(C)(C)NC2=O)cc1`: the inhibition was 11.8%.
As to `CSc1nccc(N/N=C/c2ccccc2)n1`, the inhibition is 0.53%.
Take `O/N=C/c1ccnc(SCc2ccccc2)n1`: the inhibition was 16.4%.
The figure for `CC(CN1CCC(O)CC1)c1ccccc1` (stereo not given) is -0.24%; for `Clc1ccccc1CNC1CN2CCC1CC2` (stereo not given) it is -2.13%.
Take `FC(F)(Cl)c1nnc2ccc(Sc3ccccn3)nn12`: the inhibition is 2.59%.
Regarding `FC(F)(F)c1nnc2ccc(N3CCCC3)nn12`, the inhibition was -7.59%.
On to `O=C(OCc1c(F)cccc1Cl)c1cnc2ccccc2n1`, for which the inhibition was 48.8%.
`COC(=O)c1cnc2ccccc2n1`: the inhibition was -3.05%.
With `CC(C)C(NS(=O)(=O)c1cccs1)C(=O)NCCCN1CCCCCC1` (stereo not given), the inhibition is -1.69%.
The figure for `COc1ccc(OCCCC(=O)Nc2ccc(N3CCCCC3)cc2)cc1` is -1.89%; for `CCCc1nnc(NC(=O)CCC(=O)N2CCN(c3nc(C)cc(C)n3)CC2)s1` it is 0.06%; for `COc1ccc(S(=O)(=O)Cc2ccc(C(=O)NCCCN3CCc4ccccc4C3)o2)cc1` it is -0.56%.
In the case of `COc1cccc(OC)c1OCCCCCc1c(C)n[nH]c1C`, the inhibition was -7.6%.
Regarding `COc1cccc(OC)c1OCCCCc1c(C)n[nH]c1C`, the inhibition was 4.51%.
Regarding `COCC(C)NC(=O)Cc1ccc(F)cc1` (stereo not given), the inhibition was -4.61%.
Take `O=C(NC1CCN(Cc2ccccc2)CC1)c1cccc(S(=O)(=O)Nc2ccc(F)cc2)c1`: the inhibition is 37.8%.
With `COc1ccc(NS(=O)(=O)c2cccc(C(=O)NC3CCN(Cc4ccccc4)CC3)c2)cc1`, the inhibition is 6.7%.
Under `COCc1cc(C)nc(SCc2ccccc2)c1C#N` stands 15.8%.
Take `COc1ccc(/C=C/C(=O)Oc2cccc(/C=N/NC(=O)c3cccc(F)c3)c2)cc1`: the inhibition is 7.76%.
Consider `O=C(Oc1cccc(-n2cnnn2)c1)c1ccccc1Cl`, for which the inhibition was -11.6%.
Under `Cc1ccc(NC(=O)c2noc(C(C)C)c2[N+](=O)[O-])cc1` stands 0.01%; under `CCc1ccccc1NC(=O)c1noc(C(C)C)c1[N+](=O)[O-]`, 2.17%; under `COc1ccc(C(C(=O)NC2CCCC2)N(Cc2ccco2)C(=O)c2snc(C(N)=O)c2N)cc1OC` (stereo not given), 3.33%.
For the molecule `COc1cccc(/C=N/NC(=O)c2cccc([N+](=O)[O-])c2)c1OS(=O)(=O)c1ccccc1`, the inhibition is -10.3%.
Consider `Cc1cc(Nc2cc(N3CCN(C)CC3)nc(Sc3ccc(NC(=O)C4CC4)cc3)n2)n[nH]1`, for which the inhibition was 3.52%.
As for `Cc1nc(-c2ccc(NC(=O)C3CC3)cc2)cs1`, the inhibition was 37.4%.
As to `COc1cccc(NC(=O)Cn2c(=O)n(-c3ccccc3)c(=O)c3oc4ccccc4c32)c1`, the inhibition is -3.21%.
For `Cc1ccc2c(c1)c1c(n2C)C(C(N)=O)CCC1` (stereo not given), the inhibition is -14.2%.
The figure for `Cn1c(CNc2nc3ccccc3n2CCN2CCCCC2)nc2ccccc21` is 1.84%.
For the molecule `c1ccc(Cn2c(CNc3nc4ccccc4n3CCN3CCOCC3)nc3ccccc32)cc1`, the inhibition is 10.7%.
`Cc1ccc(C(=O)N/C(=C/c2cccs2)C(=O)NCCCn2ccnc2)cc1`: the inhibition was -0.44%.
For the molecule `O=C(NCCCSc1ccccc1)c1cccnc1`, the inhibition is 2.65%.
Under `O=C(Cc1ccccc1)N/N=C/c1ccccn1` stands -3.52%; under `NC(=O)N/N=C/c1ccc2cccc(OCc3ccccc3)c2n1`, 12.6%; under `CC(N)(C(=O)O)c1cccc(OCc2cccc(Cl)c2)c1` (stereo not given), -9.95%.
On to `CN(C(=O)CSc1nccc(=O)[nH]1)C1CCCCC1`, for which the inhibition was -5.2%.
On to `CCCn1c(Nc2ccccc2)nc2ccccc21`, for which the inhibition was 3.3%.
As for `CCCn1c(Nc2ccccc2C)nc2ccccc21`, the inhibition is -13.5%.
As for `CCN1CCN(Cc2cc(Br)ccc2O)CC1`, the inhibition is -0.17%.
The figure for `CC(C)CCC(C)NC(=O)CN1C(=O)NC(C)(c2ccc3ccccc3c2)C1=O` (stereo not given) is -6.81%; for `COc1ccc(C(=O)OCC(=O)NC2CC2)cc1F` it is 2.71%; for `NNC(=S)NCc1ccco1` it is -5.28%.
Under `CCNC(=S)NCc1ccco1` stands 8.6%.
For the molecule `CC[C@@H]1CN(C)[C@H]2Cc3c([nH]c4ccccc34)C(=O)C[C@@H]1[C@@H]2C(=O)OC`, the inhibition is -5.83%.
On to `COc1ccc(C2CC(c3ccc(Cl)cc3)n3nc(N)nc3N2)cc1` (stereo not given), for which the inhibition was 1.53%.
For the molecule `CCCc1nn2c(=O)c(C(c3cccc(Cl)c3)c3c(O)nc4sc(CCC)nn4c3=O)c(O)nc2s1`, the inhibition is -6.75%.
On to `COc1ccc(NC(=O)CCc2nnc3ccc(N4CCC(C)CC4)nn23)cc1`, for which the inhibition is -0.59%.
The figure for `CCOc1ccc(NC(=O)CCc2nnc3ccc(N4CCN(C)CC4)nn23)cc1` is 1.67%; for `O=C1CCCc2c1nc(-c1ccc([N+](=O)[O-])cc1)n2O` it is 0.46%.
As for `CC(C)CNC(=O)/C(C#N)=C1\N=C(NC(=O)c2ccco2)c2ccccc21`, the inhibition was 12.4%.
